A selection: hits, their analogues and other compounds. The true share with any hit is near 4.1%.
UHRF1 binding = UHRF1 methyl-DNA binding inhibition | Q96T88 | 370,000 tested, 0.75% active | UHRF1 binding to methylated oligo, TR-FRET | inhibition, % at 4.4 µM | AID 687016; in the data active = inhibition above about 21%;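 also: UHRF1 SRA domain binding a hemimethylated CpG hairpin DNA probe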
MBD2 DNA inh = inhibitors of human MBD2 binding to methylated oligonucleotide. inhibition, % at 4.4 µM. Q9UBB5. TR-FRET. AID 686964. 370,000 tested, 0.31% active; in the data active = inhibition above about 13%
Target sequence (Q9UBB5 whole entry, looked up): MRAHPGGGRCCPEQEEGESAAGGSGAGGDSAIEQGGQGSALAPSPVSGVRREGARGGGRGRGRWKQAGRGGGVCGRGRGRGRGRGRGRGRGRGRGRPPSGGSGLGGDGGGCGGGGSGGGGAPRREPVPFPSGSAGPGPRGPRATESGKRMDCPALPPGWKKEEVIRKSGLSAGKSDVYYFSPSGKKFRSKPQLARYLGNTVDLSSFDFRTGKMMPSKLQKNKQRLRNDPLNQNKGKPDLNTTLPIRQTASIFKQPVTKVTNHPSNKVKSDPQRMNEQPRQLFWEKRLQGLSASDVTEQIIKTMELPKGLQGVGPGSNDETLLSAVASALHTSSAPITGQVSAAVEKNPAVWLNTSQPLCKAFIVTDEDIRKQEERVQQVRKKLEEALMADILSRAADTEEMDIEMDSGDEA
LEDGF integ inh = blocks HIV-1 LEDGF/p75-dependent DNA integration | TR-FRET IN-LEDGF/p75 DNA integration, Eu/Cy5 | inhibition, % at 3.7 µM | 370,000 tested, 0.64% active | AID 743269;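 active = inhibition above the screen-wide mean plus 3 SD, cut at about 13% in these data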;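 also: signal is the Cy5 over europium emission ratio at 671 and 618 nm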
ABHD5-PLIN5 inh = inhibitors of human ABHD5-perilipin-5 interaction. 360,000 tested, 0.78% active. Q00G26+Q8WTS1. Split G. princeps luciferase complementation, luminescence, 4 h. AID 602281. inhibition, % at 4 µM;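 active = inhibition above the mean inhibition across every tested compound plus 3 SD, cut at about 22% in these data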
rCAG RNA binder = r(CAG) repeat RNA binding. TO-PRO-1 dye displacement fluorescence. inhibition, % at 3 µM. 370,000 tested, 1.3% active;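 active = inhibition above the plate cutoff, the mean of all test compounds on that plate plus 3 SD, cut at about 35% in these data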;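 also: higher means more dye released from RNA so lower well fluorescence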
PRMT1 FP inh = inhibitors of human PRMT1. Q99873. AID 652257. recombinant PRMT1, activity-based probe fluorescence polarization. 370,000 tested, 1.3% active. inhibition, % at 2.79 µM;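 active = inhibition above about 21% made by adding two undisclosed values, limit read from the data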
rCAG binder conf = r(CAG) RNA repeat binding, confirmation; shares compounds with rCAG RNA binder; TO-PRO-1 dye displacement fluorescence; inhibition, % at 3 µM; 4,300 tested, 70% active;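 active = inhibition above a per-plate cutoff, the mean inhibition of sample wells plus 3 SD, cut at about 35% in these data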;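 also: loss of TO-PRO-1 fluorescence as compound displaces dye from 1x1 AA loop RNA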
dCAG dye counter = DNA CAG dye complex inhibition counter-screen; d(CAG) DNA oligo TO-PRO-1 dye displacement, fluorescence; shares compounds with rCAG RNA binder; 4,300 tested, 94% active; AID 652068; inhibition, % at 3 µM;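 active = inhibition above its plate's cutoff, the mean test-well inhibition plus 3 SD, cut at about 4.8% in these data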;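 also: hits displace the dye from DNA and so lower well fluorescence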
Of the large screens only hits and unclear results are named; the others gave an inactive call (follow-up assays come after a bar, where shown).

N#C/C(=N\Nc1ccccc1Cl)C(=O)c1ccccc1	none
COc1cccc2sc(Nc3nnc(-c4ccccc4Cl)o3)nc12	rCAG RNA binder 46 | rCAG binder conf 44 | dCAG dye counter 14
Cc1cc2c(nc1C)CCCN2S(=O)(=O)c1c(C)noc1C	none (no result: ABHD5-PLIN5 inh)
Cn1cc(Cl)c(-c2n[nH]c(=S)n2-c2ccccc2)n1	none
Cc1cc(NC(=O)CSc2nnc(COc3ccccc3)o2)no1	none
C=CCc1cc(/C=C2/NC(=O)N(CC)C2=O)cc(OCC)c1OCc1ccc(C(=O)O)cc1	rCAG RNA binder 42.8 | rCAG binder conf 40.9 | dCAG dye counter 10.1
COc1ccc(CC(=O)N/N=C(\C)CC(=O)Nc2ccc(N(C)C)cc2)cc1	none
COc1ccccc1N(CC(=O)N/N=C/c1ccc(C(=O)O)cc1)S(=O)(=O)c1ccc(C)cc1	none
COC(=O)c1cc2c(c3c4cc(OC)ccc4n(S(=O)(=O)c4cccc(C)c4)c13)C(=O)N(Cc1ccc(C(F)(F)F)cc1)C2	none (no result: ABHD5-PLIN5 inh)
CCCCNC(=O)NS(=O)(=O)c1ccc(NC(=O)CSc2nnc(-c3ccc(Cl)cc3)n2N)cc1	none (no result: ABHD5-PLIN5 inh)
COc1cc(C)ccc1S(=O)(=O)NC(=O)C1(C)CCN1C(=O)C1(c2ccc(Cl)cc2)CCC1 (configuration not stated)	rCAG RNA binder 42 | rCAG binder conf inactive | dCAG dye counter 5.4
CCCOc1cccc(C2C(C(=O)c3cc4ccccc4o3)=C(O)C(=O)N2c2cc(C)on2)c1 (configuration not stated)	rCAG RNA binder 43.5 | rCAG binder conf 76.6 | dCAG dye counter 35.8
CCCC(=O)OCCNc1cc(SCc2ccco2)c2nonc2c1[N+](=O)[O-]	none
Oc1cccc(/C=N/Nc2ncnc3c2ncn3Cc2ccccc2)c1	none
C=CC(=O)NC1CCCCN(C(C)C)C1=O (configuration not stated)	none (no result: ABHD5-PLIN5 inh)
COc1cc(/C=N/NC(=O)Cc2nnc(NC(=O)c3ccccc3)s2)ccc1O	rCAG RNA binder 38 | rCAG binder conf inactive | dCAG dye counter 7.5
CCOc1ccc(-c2cc(NC(=O)c3c(F)cccc3F)c(C(=O)O)s2)cc1	rCAG RNA binder 83 | rCAG binder conf 85 | dCAG dye counter 44
CCOc1cc(/C=C(\CC(=O)O)c2nc3ccccc3s2)ccc1OCC(=O)Nc1cccc(C(F)(F)F)c1	rCAG RNA binder 66.6 | rCAG binder conf 52.6 | dCAG dye counter 18.1
O=C(O)c1cccc(-n2cccc2/C=C2/NC(=O)N(c3cccc(Cl)c3)C2=O)c1	UHRF1 binding 27, rCAG RNA binder 36 | rCAG binder conf 35 | dCAG dye counter 10
CCC[C@H]1[C@@H](OC(=O)NC2CCCCC2)CC[C@@]23CCCN2C(=O)CCC[C@@H]13	none (no result: ABHD5-PLIN5 inh, rCAG RNA binder)
CS(=O)(=O)c1ccc(-c2nnc(NC(=O)c3ccc(S(=O)(=O)N4CCCC4)cc3)o2)cc1	rCAG RNA binder 35.8 | rCAG binder conf inactive | dCAG dye counter 4.7
COC(=O)C1=C(C)N(Cc2ccccc2C(F)(F)F)C(=NCc2ccc(OC)cc2)NC1c1ccccc1C(F)(F)F (configuration not stated)	none (no result: ABHD5-PLIN5 inh)
O=C(O)c1cccc(NC(=S)N/N=C/c2ccccc2OCc2cccc(Br)c2)c1	rCAG RNA binder 77 | rCAG binder conf 79 | dCAG dye counter 45
COc1ccc(C(=O)NC(=S)Nc2ccc(S(=O)(=O)Nc3cc(OC)nc(OC)n3)cc2)cc1	rCAG RNA binder 58.1 | rCAG binder conf 55.4 | dCAG dye counter 19.5
O=C(O)c1ccccc1-c1ccccc1C(=O)Nc1ccc2oc(=O)c3ccccc3c2c1	rCAG RNA binder 51 | rCAG binder conf 51 | dCAG dye counter 14
COc1ccc(-n2cccc2/C=C2/NC(=O)N(c3cccc(Cl)c3)C2=O)cc1	none
COC(=O)[C@]12C[C@H](CC(=O)N3CCN(C(=O)C4CC4)CC3)C(=O)N(Cc3ccco3)C1=C[C@H](C1CCCC1)O[C@@H]2C	none (no result: ABHD5-PLIN5 inh)
COC(=O)c1ccc(N2NC(=O)/C(=C/c3ccc(-c4ccc(Cl)c(C(=O)O)c4)o3)C2=O)cc1	UHRF1 binding 39, rCAG RNA binder 41 | rCAG binder conf 69 | dCAG dye counter 29
Nc1nn2c(-c3ccccc3)cc(=O)[nH]c2c1N=Nc1ccc(Br)cc1	rCAG RNA binder 35 | rCAG binder conf 80 | dCAG dye counter 40
COc1cccc(/C=C2\SC(=S)N(NS(=O)(=O)c3ccc(C)cc3)C2=O)c1OC	rCAG RNA binder 75 | rCAG binder conf 66 | dCAG dye counter 28
